Results: PubChem BioAssay

Each molecule was assayed on Noggin (protein binding on small-molecule microarray) (assay: Noggin binders on small-molecule microarray, primary screen, biochemical, 635/667 nm fluorescence (AID 1095;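 also: score merges 667 nm feature fluorescence with signal to noise over triplicate slides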)). Settings: 635 nm fluorescence, higher = more signal.
Work on `C#CCN(Cc1ccccc1Br)[C@H](/C=C/c1ccccc1)[C@@H](O)Cc1ccccc1` yielded a composite z-score of -1.24. Molecule `COCCOC(=O)N1C(=O)[C@@]2(c3cc(C#CC4=CCCCC4)ccc31)[C@H](c1ccccc1OCCO)N1[C@H](c3ccccc3)[C@H](c3ccccc3)OC(=O)[C@H]1[C@@H]2C(=O)NC[C@H](O)c1ccccc1` has a composite z-score of 1.45. Work on `NCCCCCCNC(=O)[C@@H]1C[C@@H]2C(=O)N[C@@H](CCCCN)C(=O)N2[C@@H]1c1ccc(O)cc1` yielded a composite z-score of 0.367. In the case of `C=CC[C@]1(C(=O)N2CCOCC2)COC(c2ccc(OCCCO)cc2)=N1`, the composite z-score is reported as 0.78. For `COc1ccc(C(=O)Nc2ccc(CN3C(=O)[C@]4(O[C@H](CC(=O)N5Cc6ccccc6C[C@H]5CO)[C@@H]([Si](C)(C)c5ccc(OC)cc5)[C@@H]4C)c4ccccc43)cc2)cc1`, the composite z-score was 1.34. `CCCNC(=O)[C@@H]1c2ccccc2C(=O)N(Cc2ccc(OC(F)(F)F)cc2)[C@H]1c1ccc(CO)cc1` showed a composite z-score of -0.0211.

These molecules were tested against Neurogenic locus notch homolog protein 3 (Homo sapiens) (UniProt Q9UM47) (assay: NOTCH3 binders on small-molecule microarray, primary screen, biochemical, 635/667 nm fluorescence (AID 1096)). Settings: NOTCH3 binding, 635 nm fluorescence, higher = more signal.
Sequence of Neurogenic locus notch homolog protein 3 (Homo sapiens) (Q9UM47 whole entry, looked up): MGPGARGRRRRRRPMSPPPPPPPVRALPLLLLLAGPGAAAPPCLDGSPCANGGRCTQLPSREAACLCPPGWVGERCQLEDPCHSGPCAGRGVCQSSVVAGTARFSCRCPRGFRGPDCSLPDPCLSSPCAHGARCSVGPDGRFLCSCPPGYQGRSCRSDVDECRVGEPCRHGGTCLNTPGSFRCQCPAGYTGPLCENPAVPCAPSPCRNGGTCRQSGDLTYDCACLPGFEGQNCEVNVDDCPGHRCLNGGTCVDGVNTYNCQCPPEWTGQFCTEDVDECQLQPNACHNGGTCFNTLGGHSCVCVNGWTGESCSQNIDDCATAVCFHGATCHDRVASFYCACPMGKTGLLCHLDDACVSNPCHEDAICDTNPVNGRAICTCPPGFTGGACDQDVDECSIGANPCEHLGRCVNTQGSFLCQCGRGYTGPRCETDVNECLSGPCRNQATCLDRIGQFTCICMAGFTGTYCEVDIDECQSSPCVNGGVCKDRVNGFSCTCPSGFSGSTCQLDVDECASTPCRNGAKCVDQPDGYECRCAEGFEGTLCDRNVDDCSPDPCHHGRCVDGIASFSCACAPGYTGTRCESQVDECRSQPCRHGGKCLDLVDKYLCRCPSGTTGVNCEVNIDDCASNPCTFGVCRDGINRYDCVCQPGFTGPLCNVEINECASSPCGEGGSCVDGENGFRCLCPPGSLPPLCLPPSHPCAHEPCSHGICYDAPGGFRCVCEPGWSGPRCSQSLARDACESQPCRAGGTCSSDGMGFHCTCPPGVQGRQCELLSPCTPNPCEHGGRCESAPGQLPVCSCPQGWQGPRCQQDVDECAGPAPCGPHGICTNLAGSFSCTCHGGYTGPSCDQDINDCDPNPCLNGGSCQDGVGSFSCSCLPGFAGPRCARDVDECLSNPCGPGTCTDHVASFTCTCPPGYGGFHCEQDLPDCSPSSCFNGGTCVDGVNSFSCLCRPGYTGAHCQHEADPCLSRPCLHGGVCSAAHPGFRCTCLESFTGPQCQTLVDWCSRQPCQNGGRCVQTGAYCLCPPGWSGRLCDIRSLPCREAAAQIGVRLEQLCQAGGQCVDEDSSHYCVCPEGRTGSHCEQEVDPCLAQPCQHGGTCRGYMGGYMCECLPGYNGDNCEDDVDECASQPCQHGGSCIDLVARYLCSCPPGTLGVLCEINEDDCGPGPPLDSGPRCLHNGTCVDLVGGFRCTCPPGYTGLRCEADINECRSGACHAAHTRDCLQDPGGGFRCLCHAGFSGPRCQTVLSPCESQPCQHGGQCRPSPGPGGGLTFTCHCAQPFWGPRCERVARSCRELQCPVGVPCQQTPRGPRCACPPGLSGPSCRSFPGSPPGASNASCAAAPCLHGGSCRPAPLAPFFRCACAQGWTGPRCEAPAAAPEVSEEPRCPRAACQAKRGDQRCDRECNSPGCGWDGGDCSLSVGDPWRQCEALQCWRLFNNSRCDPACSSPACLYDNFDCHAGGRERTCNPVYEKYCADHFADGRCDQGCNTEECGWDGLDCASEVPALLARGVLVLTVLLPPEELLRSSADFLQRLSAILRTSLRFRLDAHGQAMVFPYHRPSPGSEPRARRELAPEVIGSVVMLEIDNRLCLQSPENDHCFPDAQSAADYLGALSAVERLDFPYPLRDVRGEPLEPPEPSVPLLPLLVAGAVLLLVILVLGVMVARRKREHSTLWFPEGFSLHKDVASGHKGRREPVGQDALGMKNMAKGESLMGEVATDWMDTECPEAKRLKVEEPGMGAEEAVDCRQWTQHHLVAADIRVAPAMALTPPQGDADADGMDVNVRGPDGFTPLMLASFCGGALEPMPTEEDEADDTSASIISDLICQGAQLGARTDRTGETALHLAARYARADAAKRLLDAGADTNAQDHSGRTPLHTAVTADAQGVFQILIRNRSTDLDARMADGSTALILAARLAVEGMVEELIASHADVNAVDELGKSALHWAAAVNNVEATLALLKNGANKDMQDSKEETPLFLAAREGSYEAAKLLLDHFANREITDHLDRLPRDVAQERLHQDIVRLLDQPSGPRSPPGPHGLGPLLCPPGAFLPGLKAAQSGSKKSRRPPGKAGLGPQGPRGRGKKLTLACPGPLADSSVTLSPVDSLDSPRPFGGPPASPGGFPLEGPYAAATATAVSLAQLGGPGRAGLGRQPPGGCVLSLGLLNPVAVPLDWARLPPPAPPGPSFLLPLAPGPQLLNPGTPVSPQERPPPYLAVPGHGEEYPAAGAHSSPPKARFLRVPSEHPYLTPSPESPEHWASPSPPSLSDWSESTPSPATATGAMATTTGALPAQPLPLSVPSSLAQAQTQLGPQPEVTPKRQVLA
For `C=CCC(OC(C)=O)[C@@H]1[C@@H](N(Cc2ccc(-c3ccccc3)cc2)C(=O)c2ccc(-c3ccccc3)cc2)c2cc(OCCCO)ccc2N1C(=O)c1ccc2ccccc2c1` (stereo partly specified), the composite z-score was 0.306. Molecule `CCOC(=O)C[C@H]1[C@H](OC(=O)c2cc3ccccc3oc2=O)[C@@H](NC(=O)c2ccc3ccccc3n2)c2cc(OCCCO)ccc2N1C(=O)Cc1ccc(OC)cc1` has a composite z-score of 1.16. `Cc1ccc(S[C@]2(C(=O)NCC(F)(F)F)CC(=O)N(Cc3cc(C(F)(F)F)cc(C(F)(F)F)c3)[C@@H]2c2ccc(CO)cc2)cc1` gave a composite z-score of -0.133. Work on `COC(=O)[C@@]1(Cc2ccc(OC)cc2)[C@H]2c3cc(C(=O)N4CCCC4)n(CCc4c[nH]c5ccc(O)cc45)c3C[C@H]2CN1C(=O)c1ccccc1` yielded a composite z-score of 1.12. `NC(=O)[C@@]1(Cc2ccccc2)COC(c2ccc(OCCCO)cc2)=N1` was tested, and the composite z-score was -0.537. `COCCOC(=O)N1C(=O)[C@@]2(c3cc(C#CCCO)ccc31)[C@H](C(=O)Nc1nc3ccccc3s1)[C@H]1C(=O)O[C@H](c3ccccc3)[C@H](c3ccccc3)N1[C@@H]2c1ccc(O)cc1` showed a composite z-score of 1.03. For `COc1ccc([Si](C)(C)[C@@H]2[C@@H](CCO)O[C@]3(C(=O)N(Cc4ccccc4)c4ccc(N5CCOC5=O)cc43)[C@H]2C)cc1`, the composite z-score was 0.693. In the case of `C=C(/C(=C/C[C@H](OC(C)=O)c1ccc(CO)o1)c1cnc2ccccc2c1)C(C)C`, the composite z-score is reported as 1.02. In the case of `COC(=O)[C@@]1(Cc2ccccc2)[C@H]2c3cc(C(=O)N4CCCC4)n(CCc4ccccn4)c3C[C@H]2CN1C(=O)c1ccccc1`, the composite z-score is reported as 0.915. For `COCC(=C=CC[C@H](O)c1ccc(OCCO)cc1)CCO`, the composite z-score was 0.227. Molecule `CCOC(=O)C1=C[C@@H](C(C)(C)C)N(S(=O)(=O)c2ccc(C)cc2)[C@H]1c1cccc2ccccc12` has a composite z-score of 1.09. `C=CC[C@@]1(C(=O)NCCCOC)N=C(c2ccc(OCCCO)cc2)O[C@@H]1c1ccccc1` was tested, and the composite z-score was -0.741. With `[N-]=[N+]=Nc1ccccc1C[C@]1(C(=O)NCCN2CCOCC2)COC(c2ccc(OCCCO)cc2)=N1` the composite z-score was 0.0221. `Cc1ccc(F)cc1S(=O)(=O)N[C@@H]1CCN(Cc2ccc(Br)cc2)C1` was tested, and the composite z-score was 0.895. With `OCCCC1=CC(c2ccc(CN3CCCC3)cc2)N(Cc2cc3c(cc2Br)OCO3)CC1` (stereo unspecified) the composite z-score was -0.102. Molecule `COC(=O)C1=CC(CCCO)=CC(c2ccc(CN3CCCC3)cc2)N(Cc2cccc(OC(F)(F)F)c2)C=C1C(=O)OC` (stereo unspecified) has a composite z-score of 0.888. `CC(CO)N1C(=O)[C@@H]2[C@H]3C(=O)OCC=C[C@H]3OC23C=CCN(Cn2nnc4ccccc42)C(=O)[C@@H]13` (stereo partly specified) gave a composite z-score of -0.652. `CC(C)NC(=O)[C@@]1(c2ccc([N+](=O)[O-])cc2)CC(=O)N(C2CCCCC2)[C@@H]1c1ccc(CO)cc1` showed a composite z-score of 1.07. With `O=C1CS(=O)(=O)C(c2cccc([N+](=O)[O-])c2)N1c1ccccc1` (stereo unspecified) the composite z-score was 0.336. `NC(=O)NCC#Cc1ccc2c(c1)[C@]1(C(=O)N2)[C@H](c2ccccc2OCCO)N2[C@H](c3ccccc3)[C@H](c3ccccc3)OC(=O)[C@H]2[C@@H]1C(=O)NC[C@H](O)c1ccccc1` showed a composite z-score of -0.112. For `CCCC[C@@H](O)C1=C(COc2ccccc2)C[C@H]2C(=O)N(Cc3ccccc3)C(=O)[C@H]2[C@H]1CO`, the composite z-score was 0.323. In the case of `COC(=O)[C@@]1(Cc2ccc(F)cc2)[C@H]2c3cc(C(=O)N(C)C)n(Cc4ccc(OC(F)(F)F)cc4)c3C[C@H]2CN1C(=O)c1ccccc1`, the composite z-score is reported as -0.0482. With `COCCOC(=O)N1C(=O)[C@@]2(c3cc(C#CC4=CCCCC4)ccc31)[C@H](c1ccccc1OCCO)N1[C@H](c3ccccc3)[C@H](c3ccccc3)OC(=O)[C@H]1[C@@H]2C(=O)N1CCN(c2ncccn2)CC1` the composite z-score was 1.12. `O=C1OCCC=C[C@H]2OC34C=CCN(c5ccc6ccccc6c5)C(=O)[C@H]3N(CCCO)C(=O)[C@@H]4C12` (stereo partly specified) gave a composite z-score of -1.19. For `CCCC=C(CCC)[C@@H](NS(=O)(=O)CC12CCC(CC1=O)C2(C)C)c1ccc(C(=O)OC)cc1` (stereo partly specified), the composite z-score was 0.408. `CC(C)[Si](C#C[Si](C(C)C)(C(C)C)C(C)C)(O[C@H](c1ccccc1)c1cn(Cc2ccccc2)nn1)C(C)C` showed a composite z-score of 0.361. `C[N+](C)(C)CCCC[C@@H]1NC(=O)[C@@H]2C[C@H](C(=O)NCCCCCCN)[C@H](c3cccc(OCCO)c3)N2C1=O` was tested, and the composite z-score was 0.748. `COC(=O)[C@@H]1N=C(c2ccc(OCCCO)cc2)O[C@@H]1C` was tested, and the composite z-score was 0.0599. For `Cc1ccc(N2C(=O)c3ccccc3[C@@H](C(=O)NCCCN(C)C)[C@@H]2c2ccc(CO)cc2)nc1`, the composite z-score was -0.916. With `C#CCN(Cc1ccccc1Br)[C@H](/C=C/c1ccccc1)[C@@H](O)Cc1ccccc1` the composite z-score was -0.623. For `COCCOC(=O)N1C(=O)[C@@]2(c3cc(C#CC4=CCCCC4)ccc31)[C@H](c1ccccc1OCCO)N1[C@H](c3ccccc3)[C@H](c3ccccc3)OC(=O)[C@H]1[C@@H]2C(=O)NC[C@H](O)c1ccccc1`, the composite z-score was 1.07. In the case of `NCCCCCCNC(=O)[C@@H]1C[C@@H]2C(=O)N[C@@H](CCCCN)C(=O)N2[C@@H]1c1ccc(O)cc1`, the composite z-score is reported as 0.549. With `C=CC[C@]1(C(=O)N2CCOCC2)COC(c2ccc(OCCCO)cc2)=N1` the composite z-score was 1.09. In the case of `COc1ccc(C(=O)Nc2ccc(CN3C(=O)[C@]4(O[C@H](CC(=O)N5Cc6ccccc6C[C@H]5CO)[C@@H]([Si](C)(C)c5ccc(OC)cc5)[C@@H]4C)c4ccccc43)cc2)cc1`, the composite z-score is reported as 1.13. With `CCCNC(=O)[C@@H]1c2ccccc2C(=O)N(Cc2ccc(OC(F)(F)F)cc2)[C@H]1c1ccc(CO)cc1` the composite z-score was 0.0529.
